# Measured values reported in PMC7862700, “An all-to-all approach to the identification of sequence-specific readers for epigenetic DNA modifications on cytosine”.
# Experiments:
# Test in all cases: DAPPL (digital affinity profiling via proximity ligation, sequencing); 10 mM Tris-HCl pH 7.5, 50 mM NaCl, 1 mM DTT, 4% glycerol, room temperature, 30 min; GST-TFs on glutathione beads, 16-mer random dsDNA library, 0.1% formaldehyde crosslink after washing; high values mean tight binding
# Conditions in all cases: protein: recombinant; tags: N-terminal GST; dsDNA, one strand shown
# FLI1 = target: T1, FLI1 (Homo sapiens, UniProt Q01543 1-452)
# T1 sequence: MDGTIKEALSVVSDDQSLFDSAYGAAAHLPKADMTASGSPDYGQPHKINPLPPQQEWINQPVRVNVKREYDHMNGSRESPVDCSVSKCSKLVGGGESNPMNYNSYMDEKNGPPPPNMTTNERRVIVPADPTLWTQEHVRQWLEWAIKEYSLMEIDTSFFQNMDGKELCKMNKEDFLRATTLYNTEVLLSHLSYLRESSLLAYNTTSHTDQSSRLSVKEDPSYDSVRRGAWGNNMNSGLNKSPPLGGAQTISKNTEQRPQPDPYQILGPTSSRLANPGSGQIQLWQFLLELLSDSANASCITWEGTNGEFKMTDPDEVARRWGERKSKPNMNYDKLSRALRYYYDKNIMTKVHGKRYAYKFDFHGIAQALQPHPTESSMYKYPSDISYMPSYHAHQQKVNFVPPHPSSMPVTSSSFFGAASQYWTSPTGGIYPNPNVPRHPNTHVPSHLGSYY
# Summary of the method: (§1)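 After expression in yeast as GST fusions, human transcription factors were bound to glutathione beads, DNA-barcoded and mixed with a tag-only sample. The pools were incubated with 200 nmole of a 16-mer random double-stranded DNA library in Tris/NaCl/DTT/glycerol buffer (30 min, room temperature), washed and crosslinked with 0.1% formaldehyde. Proximity ligation with BsaI/T4 ligase ran for 1 h at 37 °C, before PCR amplification and sequencing on an Illumina NextSeq500. Binding signal is a hexamer's read frequency for a factor divided by its frequency for the tag-only sample.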
# ELK1 = target: T2, ELK1 (Homo sapiens, UniProt P19419 1-428)
# T2 sequence: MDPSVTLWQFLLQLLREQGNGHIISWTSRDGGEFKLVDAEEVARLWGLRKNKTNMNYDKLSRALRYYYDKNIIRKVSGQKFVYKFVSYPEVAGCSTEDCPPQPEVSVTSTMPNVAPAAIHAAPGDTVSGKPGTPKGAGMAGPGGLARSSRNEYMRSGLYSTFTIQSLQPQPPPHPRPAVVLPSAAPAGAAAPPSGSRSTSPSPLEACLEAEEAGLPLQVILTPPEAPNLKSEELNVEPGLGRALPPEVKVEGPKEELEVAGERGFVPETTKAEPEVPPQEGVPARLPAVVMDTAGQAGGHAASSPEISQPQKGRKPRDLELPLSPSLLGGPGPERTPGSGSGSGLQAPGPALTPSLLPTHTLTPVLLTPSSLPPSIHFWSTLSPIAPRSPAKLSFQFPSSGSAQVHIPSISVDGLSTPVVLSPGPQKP
# Summary of the method: as §1
# GABPA = target: T3, GABPA (Homo sapiens, UniProt Q06546 1-454)
# T3 sequence: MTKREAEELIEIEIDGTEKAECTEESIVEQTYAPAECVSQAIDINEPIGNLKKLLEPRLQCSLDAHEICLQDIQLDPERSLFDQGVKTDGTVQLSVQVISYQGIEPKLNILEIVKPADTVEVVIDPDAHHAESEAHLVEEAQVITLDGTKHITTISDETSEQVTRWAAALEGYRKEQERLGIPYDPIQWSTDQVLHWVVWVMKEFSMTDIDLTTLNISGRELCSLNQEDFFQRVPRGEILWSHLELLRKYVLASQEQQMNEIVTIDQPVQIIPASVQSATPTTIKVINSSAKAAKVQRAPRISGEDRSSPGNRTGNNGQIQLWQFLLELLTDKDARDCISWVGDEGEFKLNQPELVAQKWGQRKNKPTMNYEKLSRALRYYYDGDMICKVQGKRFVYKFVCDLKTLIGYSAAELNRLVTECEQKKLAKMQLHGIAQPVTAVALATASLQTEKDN
# Summary of the method: as §1
# ERG = target: T4, ERG (Homo sapiens, UniProt P11308 1-479)
# T4 sequence: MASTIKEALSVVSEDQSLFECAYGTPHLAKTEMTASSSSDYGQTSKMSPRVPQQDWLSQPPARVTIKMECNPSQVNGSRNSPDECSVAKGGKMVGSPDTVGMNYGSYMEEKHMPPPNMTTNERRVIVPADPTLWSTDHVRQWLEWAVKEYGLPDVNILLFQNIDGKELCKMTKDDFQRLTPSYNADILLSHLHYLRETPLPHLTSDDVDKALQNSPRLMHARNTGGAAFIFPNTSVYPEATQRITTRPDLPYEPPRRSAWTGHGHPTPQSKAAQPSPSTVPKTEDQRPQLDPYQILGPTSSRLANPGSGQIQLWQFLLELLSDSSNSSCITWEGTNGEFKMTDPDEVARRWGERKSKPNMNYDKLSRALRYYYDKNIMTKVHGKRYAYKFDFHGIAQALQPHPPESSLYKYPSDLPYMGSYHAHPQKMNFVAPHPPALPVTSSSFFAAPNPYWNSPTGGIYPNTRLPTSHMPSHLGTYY
# Summary of the method: as §1
# ELF1 = ELF1 (Homo sapiens, UniProt P32519 1-619)
# Sequence of ELF1 (P32519 whole entry): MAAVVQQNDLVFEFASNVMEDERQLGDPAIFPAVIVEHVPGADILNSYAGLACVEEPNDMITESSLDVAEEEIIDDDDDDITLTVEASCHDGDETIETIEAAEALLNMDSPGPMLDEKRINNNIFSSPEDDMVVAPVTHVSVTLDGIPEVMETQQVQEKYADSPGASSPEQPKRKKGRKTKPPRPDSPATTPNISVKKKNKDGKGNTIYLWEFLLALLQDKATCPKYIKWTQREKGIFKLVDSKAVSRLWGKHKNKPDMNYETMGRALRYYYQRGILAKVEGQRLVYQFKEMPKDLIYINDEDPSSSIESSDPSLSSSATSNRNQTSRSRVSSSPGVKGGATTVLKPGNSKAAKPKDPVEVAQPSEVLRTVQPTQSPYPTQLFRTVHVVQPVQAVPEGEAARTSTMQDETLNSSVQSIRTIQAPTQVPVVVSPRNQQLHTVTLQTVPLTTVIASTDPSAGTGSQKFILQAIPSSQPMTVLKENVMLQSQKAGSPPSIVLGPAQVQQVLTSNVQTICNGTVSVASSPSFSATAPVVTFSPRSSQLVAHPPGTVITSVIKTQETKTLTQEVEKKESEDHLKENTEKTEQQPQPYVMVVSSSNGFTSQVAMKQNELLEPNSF
# Summary of the method: as §1
# EHF = target: T5, EHF (Homo sapiens, UniProt Q9NZC4 1-300)
# T5 sequence: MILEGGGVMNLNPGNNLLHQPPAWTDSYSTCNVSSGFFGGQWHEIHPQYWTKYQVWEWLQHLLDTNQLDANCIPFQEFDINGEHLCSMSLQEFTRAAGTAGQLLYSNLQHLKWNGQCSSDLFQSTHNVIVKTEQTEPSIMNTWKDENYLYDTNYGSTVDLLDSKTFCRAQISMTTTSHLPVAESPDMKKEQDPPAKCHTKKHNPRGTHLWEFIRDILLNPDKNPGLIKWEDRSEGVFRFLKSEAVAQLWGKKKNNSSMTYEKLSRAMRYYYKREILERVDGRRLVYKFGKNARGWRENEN
# Summary of the method: as §1
# SPI1 = SPI1 (Homo sapiens, UniProt P17947 1-270)
# Summary of the method: as §1
# SPIB = SPIB (Homo sapiens, UniProt Q01892 1-262)
# Sequence of SPIB (Q01892 whole entry): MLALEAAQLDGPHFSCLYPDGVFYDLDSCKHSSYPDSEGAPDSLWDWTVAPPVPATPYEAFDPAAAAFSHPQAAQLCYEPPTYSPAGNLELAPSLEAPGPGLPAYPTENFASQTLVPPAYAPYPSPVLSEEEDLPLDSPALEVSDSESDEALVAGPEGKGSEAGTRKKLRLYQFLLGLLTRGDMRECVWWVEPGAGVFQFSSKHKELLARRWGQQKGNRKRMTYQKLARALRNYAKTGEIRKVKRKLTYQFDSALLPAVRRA
# Summary of the method: as §1
# ELK3 = target: T6, ELK3 (Homo sapiens, UniProt P41970 1-407)
# T6 sequence: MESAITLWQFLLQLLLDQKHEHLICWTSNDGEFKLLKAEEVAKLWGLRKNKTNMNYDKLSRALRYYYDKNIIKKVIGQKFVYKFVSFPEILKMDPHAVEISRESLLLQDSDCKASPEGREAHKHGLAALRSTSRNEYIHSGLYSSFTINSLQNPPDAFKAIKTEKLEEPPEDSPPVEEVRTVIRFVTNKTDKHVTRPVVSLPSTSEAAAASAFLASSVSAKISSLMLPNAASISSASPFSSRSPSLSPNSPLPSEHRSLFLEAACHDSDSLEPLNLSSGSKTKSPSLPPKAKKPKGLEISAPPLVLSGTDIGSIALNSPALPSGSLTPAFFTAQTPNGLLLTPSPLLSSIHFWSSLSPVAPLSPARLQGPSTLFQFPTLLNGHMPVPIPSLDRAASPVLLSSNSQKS
# Summary of the method: as §1
# FEV = target: T7, FEV (Homo sapiens, UniProt Q99581 1-238)
# T7 sequence: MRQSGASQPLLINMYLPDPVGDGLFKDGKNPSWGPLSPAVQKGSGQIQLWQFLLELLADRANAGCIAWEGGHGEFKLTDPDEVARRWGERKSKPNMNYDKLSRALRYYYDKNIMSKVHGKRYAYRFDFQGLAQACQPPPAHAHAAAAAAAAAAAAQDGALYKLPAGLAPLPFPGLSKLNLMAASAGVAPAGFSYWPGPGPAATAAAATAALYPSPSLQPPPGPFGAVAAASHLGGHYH
# Summary of the method: as §1
# ETV5 = ETV5 (Homo sapiens, UniProt P41161 1-510)
# Sequence of ETV5 (P41161 whole entry): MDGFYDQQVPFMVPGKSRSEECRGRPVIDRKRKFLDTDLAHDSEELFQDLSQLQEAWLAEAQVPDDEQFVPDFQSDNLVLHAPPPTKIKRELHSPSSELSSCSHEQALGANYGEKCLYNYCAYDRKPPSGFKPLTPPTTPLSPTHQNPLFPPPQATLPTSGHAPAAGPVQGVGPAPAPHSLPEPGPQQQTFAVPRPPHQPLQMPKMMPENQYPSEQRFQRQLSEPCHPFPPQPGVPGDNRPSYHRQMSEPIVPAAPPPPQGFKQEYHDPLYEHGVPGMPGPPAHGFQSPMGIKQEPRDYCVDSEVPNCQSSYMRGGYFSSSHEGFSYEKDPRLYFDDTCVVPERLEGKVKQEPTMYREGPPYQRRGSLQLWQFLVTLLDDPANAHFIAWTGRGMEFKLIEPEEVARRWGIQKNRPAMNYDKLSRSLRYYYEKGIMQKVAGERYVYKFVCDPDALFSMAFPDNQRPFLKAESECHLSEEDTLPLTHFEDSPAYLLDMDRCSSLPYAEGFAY
# Summary of the method: as §1
# ELF4 = ELF4 (Homo sapiens, UniProt Q99607 1-663)
# Sequence of ELF4 (Q99607 whole entry): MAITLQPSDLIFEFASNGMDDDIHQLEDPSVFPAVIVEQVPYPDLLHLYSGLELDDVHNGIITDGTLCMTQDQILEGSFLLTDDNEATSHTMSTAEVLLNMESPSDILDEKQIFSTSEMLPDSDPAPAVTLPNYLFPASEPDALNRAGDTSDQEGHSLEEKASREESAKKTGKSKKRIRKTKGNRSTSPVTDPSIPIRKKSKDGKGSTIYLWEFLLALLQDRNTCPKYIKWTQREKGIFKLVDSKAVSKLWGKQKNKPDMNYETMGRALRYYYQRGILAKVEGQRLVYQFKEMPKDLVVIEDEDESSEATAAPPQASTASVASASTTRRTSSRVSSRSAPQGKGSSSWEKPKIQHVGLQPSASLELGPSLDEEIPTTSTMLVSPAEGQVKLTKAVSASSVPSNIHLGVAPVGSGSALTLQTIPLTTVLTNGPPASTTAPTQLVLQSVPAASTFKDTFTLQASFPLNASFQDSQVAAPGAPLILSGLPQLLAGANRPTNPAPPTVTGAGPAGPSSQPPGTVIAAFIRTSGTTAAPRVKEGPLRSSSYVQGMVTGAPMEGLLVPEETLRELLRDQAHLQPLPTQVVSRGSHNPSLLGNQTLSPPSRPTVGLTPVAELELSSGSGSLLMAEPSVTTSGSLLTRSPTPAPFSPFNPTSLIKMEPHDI
# Summary of the method: as §1
# ETV1 = ETV1 (Homo sapiens, UniProt P50549 1-477)
# Sequence of ETV1 (P50549 whole entry): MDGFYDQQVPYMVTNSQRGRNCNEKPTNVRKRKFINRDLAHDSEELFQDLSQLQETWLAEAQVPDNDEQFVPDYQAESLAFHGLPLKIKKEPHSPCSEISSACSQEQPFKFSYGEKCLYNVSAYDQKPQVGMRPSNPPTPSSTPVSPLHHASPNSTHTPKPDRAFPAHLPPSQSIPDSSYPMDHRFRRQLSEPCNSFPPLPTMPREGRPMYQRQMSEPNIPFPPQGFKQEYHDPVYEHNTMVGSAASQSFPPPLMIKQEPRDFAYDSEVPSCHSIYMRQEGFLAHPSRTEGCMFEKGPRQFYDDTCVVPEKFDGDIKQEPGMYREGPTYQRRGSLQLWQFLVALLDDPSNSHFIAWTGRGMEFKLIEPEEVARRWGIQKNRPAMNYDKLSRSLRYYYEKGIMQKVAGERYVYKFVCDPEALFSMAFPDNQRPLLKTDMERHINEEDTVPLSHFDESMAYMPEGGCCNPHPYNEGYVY
# Summary of the method: as §1
# ERF = target: T8, ERF (Homo sapiens, UniProt P50548 1-548)
# T8 sequence: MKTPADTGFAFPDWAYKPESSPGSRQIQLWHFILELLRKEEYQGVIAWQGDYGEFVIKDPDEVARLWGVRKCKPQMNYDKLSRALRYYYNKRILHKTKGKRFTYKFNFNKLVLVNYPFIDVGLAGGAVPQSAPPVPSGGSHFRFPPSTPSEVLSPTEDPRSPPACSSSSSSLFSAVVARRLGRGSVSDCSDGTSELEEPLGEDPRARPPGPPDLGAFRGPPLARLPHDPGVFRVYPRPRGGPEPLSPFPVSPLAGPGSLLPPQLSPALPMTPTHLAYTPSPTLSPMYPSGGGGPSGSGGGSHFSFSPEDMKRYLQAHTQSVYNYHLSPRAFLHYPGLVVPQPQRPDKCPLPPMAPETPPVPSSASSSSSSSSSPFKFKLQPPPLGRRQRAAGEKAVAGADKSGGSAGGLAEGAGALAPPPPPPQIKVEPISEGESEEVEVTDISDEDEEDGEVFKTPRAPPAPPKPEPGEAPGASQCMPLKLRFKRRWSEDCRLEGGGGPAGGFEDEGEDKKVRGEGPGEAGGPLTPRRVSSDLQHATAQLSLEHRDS
# Summary of the method: as §1
# ETV3L = target: T9, ETV3L (Homo sapiens, UniProt Q6ZN32 1-361)
# T9 sequence: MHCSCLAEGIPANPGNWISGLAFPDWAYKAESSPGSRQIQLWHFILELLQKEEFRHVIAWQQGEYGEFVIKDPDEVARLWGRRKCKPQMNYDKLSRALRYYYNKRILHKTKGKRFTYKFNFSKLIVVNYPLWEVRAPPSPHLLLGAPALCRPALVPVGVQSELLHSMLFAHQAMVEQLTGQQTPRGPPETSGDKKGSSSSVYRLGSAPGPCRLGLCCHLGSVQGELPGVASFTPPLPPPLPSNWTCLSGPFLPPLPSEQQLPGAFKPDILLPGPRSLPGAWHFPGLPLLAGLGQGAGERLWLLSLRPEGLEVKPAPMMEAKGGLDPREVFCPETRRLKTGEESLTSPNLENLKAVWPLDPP
# Summary of the method: as §1
# ETS2 = target: T10, ETS2 (Homo sapiens, UniProt P15036 1-469)
# T10 sequence: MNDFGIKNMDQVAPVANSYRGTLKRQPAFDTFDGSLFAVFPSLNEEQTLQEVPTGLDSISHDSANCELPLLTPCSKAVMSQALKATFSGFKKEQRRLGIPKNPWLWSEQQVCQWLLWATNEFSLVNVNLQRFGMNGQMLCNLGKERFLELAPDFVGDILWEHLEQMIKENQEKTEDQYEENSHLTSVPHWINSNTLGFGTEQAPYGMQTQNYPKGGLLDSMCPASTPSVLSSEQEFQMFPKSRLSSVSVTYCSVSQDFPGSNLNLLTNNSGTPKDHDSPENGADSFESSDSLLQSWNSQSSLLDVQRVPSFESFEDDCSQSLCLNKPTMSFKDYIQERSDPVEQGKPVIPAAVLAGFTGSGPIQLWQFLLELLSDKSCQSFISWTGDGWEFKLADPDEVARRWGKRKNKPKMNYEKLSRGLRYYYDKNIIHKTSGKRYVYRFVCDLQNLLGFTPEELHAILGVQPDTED
# Summary of the method: as §1
# SPDEF = target: T11, SPDEF (Homo sapiens, UniProt O95238 1-335)
# T11 sequence: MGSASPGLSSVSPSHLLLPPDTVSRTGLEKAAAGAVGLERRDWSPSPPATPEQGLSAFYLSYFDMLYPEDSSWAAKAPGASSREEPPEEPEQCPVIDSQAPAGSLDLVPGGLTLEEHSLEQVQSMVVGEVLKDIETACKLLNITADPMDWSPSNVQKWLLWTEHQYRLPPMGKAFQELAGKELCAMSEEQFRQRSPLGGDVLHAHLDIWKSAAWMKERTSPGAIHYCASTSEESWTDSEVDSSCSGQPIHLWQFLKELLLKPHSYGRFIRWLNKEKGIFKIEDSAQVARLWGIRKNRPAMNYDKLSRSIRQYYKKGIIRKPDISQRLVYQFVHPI
# Summary of the method: as §1
# ETV3 = target: T12, ETV3 (Homo sapiens, UniProt P41162-2 1-143)
# T12 sequence: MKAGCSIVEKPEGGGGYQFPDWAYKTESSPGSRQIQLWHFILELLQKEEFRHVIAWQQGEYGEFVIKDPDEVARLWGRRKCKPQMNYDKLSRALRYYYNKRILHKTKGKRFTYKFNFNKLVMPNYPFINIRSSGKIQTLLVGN
# Summary of the method: as §1
# ETV6 = ETV6 (Homo sapiens, UniProt P41212 1-452)
# Sequence of ETV6 (P41212 whole entry): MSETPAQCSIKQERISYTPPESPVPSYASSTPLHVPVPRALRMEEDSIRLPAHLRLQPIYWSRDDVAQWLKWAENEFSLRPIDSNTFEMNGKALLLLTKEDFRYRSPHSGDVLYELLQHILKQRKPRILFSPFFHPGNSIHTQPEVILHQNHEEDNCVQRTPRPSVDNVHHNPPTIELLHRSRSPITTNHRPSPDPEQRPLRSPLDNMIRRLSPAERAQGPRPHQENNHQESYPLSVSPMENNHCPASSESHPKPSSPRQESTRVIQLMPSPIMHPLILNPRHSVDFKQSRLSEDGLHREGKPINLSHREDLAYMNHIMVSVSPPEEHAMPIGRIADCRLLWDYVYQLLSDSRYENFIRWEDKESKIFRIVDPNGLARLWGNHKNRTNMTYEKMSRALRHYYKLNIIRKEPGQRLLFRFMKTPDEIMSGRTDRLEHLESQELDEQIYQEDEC
# Summary of the method: as §1
sequence,measurement,setting,value
ACCGCA,binding signal,FLI1,"1.17 fold enrichment (6-mer frequency, TF over GST control)"
same,binding signal,ELK1,"1.14 fold enrichment (6-mer frequency, TF over GST control)"
same,binding signal,GABPA,"1.16 fold enrichment (6-mer frequency, TF over GST control)"
same,binding signal,ERG,"1.11 fold enrichment (6-mer frequency, TF over GST control)"
same,binding signal,ELF1,"1.15 fold enrichment (6-mer frequency, TF over GST control)"
same,binding signal,EHF,"1.23 fold enrichment (6-mer frequency, TF over GST control)"
same,binding signal,SPI1,"1.2 fold enrichment (6-mer frequency, TF over GST control)"
same,binding signal,SPIB,"1.16 fold enrichment (6-mer frequency, TF over GST control)"
same,binding signal,ELK3,"1.19 fold enrichment (6-mer frequency, TF over GST control)"
same,binding signal,FEV,"1.17 fold enrichment (6-mer frequency, TF over GST control)"
same,binding signal,ETV5,"1.13 fold enrichment (6-mer frequency, TF over GST control)"
same,binding signal,ELF4,"1.15 fold enrichment (6-mer frequency, TF over GST control)"
same,binding signal,ETV1,"1.17 fold enrichment (6-mer frequency, TF over GST control)"
same,binding signal,ERF,"1.11 fold enrichment (6-mer frequency, TF over GST control)"
same,binding signal,ETV3L,"1.12 fold enrichment (6-mer frequency, TF over GST control)"
same,binding signal,ETS2,"1.18 fold enrichment (6-mer frequency, TF over GST control)"
same,binding signal,SPDEF,"1.13 fold enrichment (6-mer frequency, TF over GST control)"
same,binding signal,ETV3,"1.09 fold enrichment (6-mer frequency, TF over GST control)"
same,binding signal,ETV6,"1.15 fold enrichment (6-mer frequency, TF over GST control)"
